Assay [1] is described as follows: small molecules captured by biotinylated probe aFSTL3 – biochemical, small-molecule microarray, fluorescence 635/667, stem cell growth factor project, primary screen (AID 1064).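 Note: measures binding of the biotinylated anti-FSTL3 antibody to printed compounds.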 The note with it: higher = more signal.
Assay [2] can be described thus: binders from COS7 lysate, DM2A8 probe, primary screen, torsin A project, cell lysate, small-molecule microarray, fluorescence 635/667 (AID 1065). The note with it: higher = more signal, COS7 lysate expressing mutant human TOR1A.
Assay [3] can be described thus: small molecules captured by biotinylated probe aFGF2 – biochemical, small-molecule microarray, fluorescence 635/667, stem cell growth factor project, primary screen (AID 1067).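 Note: measures binding of biotinylated aFGF2 protein to printed compounds on slides; z-score merges feature fluorescence and signal-to-noise across triplicate slides.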 Conditions: higher = more signal.
A short description of assay [4]: small molecules captured by biotinylated probe aFGF10 – biochemical, small-molecule microarray, fluorescence 635/667, stem cell growth factor project, primary screen (AID 1071).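 Note: score merges 667 nm spot intensity and signal to noise from triplicate slides.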 The note with it: higher = more signal.
Assay [5] concerns the target Neurogenic locus notch homolog protein 2 (Homo sapiens) (UniProt Q04721). The assay is described as follows: small molecules binding Notch2 protein – biochemical, small-molecule microarray, 635 nm fluorescence, stem cell growth factors, primary screen (AID 1073). The note with it: higher = more signal.
For assay [6], the target named is Pro-neuregulin-1, membrane-bound isoform (Homo sapiens) (UniProt Q02297). The assay is described as follows: small molecules binding neuregulin-1 protein – biochemical, small-molecule microarray, fluorescence 635/667, psychiatric disease protein project, primary screen (AID 1075).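 Note: score combines 667 nm spot fluorescence with signal to noise.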 Conditions: NRG1 binding, 635 nm fluorescence, higher = more signal.
Chain of Pro-neuregulin-1, membrane-bound isoform (Homo sapiens) (Q02297 whole entry, looked up, the tested form may be a part, canonical isoform): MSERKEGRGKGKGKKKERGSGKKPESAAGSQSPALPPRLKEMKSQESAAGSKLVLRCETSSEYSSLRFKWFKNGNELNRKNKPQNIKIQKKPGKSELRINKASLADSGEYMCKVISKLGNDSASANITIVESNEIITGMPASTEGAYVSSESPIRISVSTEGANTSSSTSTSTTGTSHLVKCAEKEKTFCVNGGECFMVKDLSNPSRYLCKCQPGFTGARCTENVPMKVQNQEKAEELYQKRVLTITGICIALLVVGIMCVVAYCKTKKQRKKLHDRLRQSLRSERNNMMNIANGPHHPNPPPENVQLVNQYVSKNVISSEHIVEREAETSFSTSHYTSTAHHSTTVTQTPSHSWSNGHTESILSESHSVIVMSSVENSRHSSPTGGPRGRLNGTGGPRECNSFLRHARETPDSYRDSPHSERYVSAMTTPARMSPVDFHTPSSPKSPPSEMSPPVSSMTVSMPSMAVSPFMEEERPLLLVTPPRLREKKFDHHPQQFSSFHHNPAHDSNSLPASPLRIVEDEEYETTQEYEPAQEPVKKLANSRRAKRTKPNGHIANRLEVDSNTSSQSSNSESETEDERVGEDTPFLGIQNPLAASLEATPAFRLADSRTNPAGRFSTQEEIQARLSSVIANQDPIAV
Assay [7] deals with Neuregulin-1 EGF-like domain. The assay is described as follows: small molecules binding NRG1 EGF domain – biochemical, small-molecule microarray, 635 nm fluorescence, primary screen (AID 1081).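 Note: binding of the protein to compounds printed on small-molecule microarray slides.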 The note with it: higher = more signal.
Assay [8] is described as follows: FRG1 expression reporter modulators in myotubes – cell-based, C2C12 myotubes, firefly/Renilla luciferase, luminescence, FRG1 inhibition for FSHD, primary screen (AID 1084). Conditions: FRG1 promoter luciferase, higher = more signal, called active from +8 up or from −8 down.
Assay [9] in a line: small molecules captured by biotinylated probe aFST – biochemical, small-molecule microarray, fluorescence 635/667, stem cell growth factor project, primary screen (AID 1086).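 Note: score merges 667 nm fluorescence with signal-to-noise of each printed compound spot.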 Conditions: higher = more signal.
Assay [10] is described as follows: binders of probe aHhip on microarray, primary screen, stem cell growth factor project, biochemical, small-molecule microarray, fluorescence 635/667 (AID 1087).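 Note: score merges spot fluorescence at 667nm with spot signal to noise ratio.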 Conditions: higher = more signal.
Assay [11] concerns PRMT1 (protein arginine N-methyltransferase 1). The assay is described as follows: small molecules binding arginine methyltransferase PRMT1 – biochemical, small-molecule microarray, 635 nm fluorescence, primary screen (AID 1088).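 Note: binding of Prmt1 protein to compounds spotted on small-molecule microarray slides.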 The note with it: higher = more signal.
The nature of assay [12]: growth effects on S. cerevisiae YJM789 – YJM789 clinical isolate, OD600, 24 h, basal, primary screen (AID 1089).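 Note: growth of clinical yeast isolate S. cerevisiae YJM 789 seeded 1000 cells per well; test concentration not given here.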 The note with it: higher = more signal, called active from +8 up or from −8 down.
Assay [13] in a line: S. pombe growth modifiers, basal conditions – strain 972, OD600, 24 h, no modulator, primary screen (AID 1090).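 Note: basal condition with compound alone and no growth modifier present; test concentration not given here.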 The note with it: S. pombe 972 growth, higher = more signal, called active from +8 up or from −8 down.
Assay [14] is described as follows: budding yeast growth modifiers under rapamycin – strain BY4716, OD600, 96 h, primary screen (AID 1091). Note: test concentration not given here. Conditions: S. cerevisiae BY4716 + rapamycin, higher = more signal, called active from +8 up or from −8 down.
For assay [15], the target named is Torsin-1A-interacting protein 2 (Homo sapiens) (UniProt Q8NFQ8). In words: small molecules binding lysate-expressed LULL1 – cell lysate, human LULL1 lysate, 635/667 nm fluorescence, primary screen (AID 1092).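 Note: probe is lysate of COS7 cells overexpressing human LULL1; score merges per-feature 667 nm fluorescence with signal-to-noise.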 The note with it: small-molecule microarray, hLULL1 lysate binding, 635 nm fluorescence; higher = more signal.
Chain of Torsin-1A-interacting protein 2 (Homo sapiens) (Q8NFQ8 whole entry, looked up): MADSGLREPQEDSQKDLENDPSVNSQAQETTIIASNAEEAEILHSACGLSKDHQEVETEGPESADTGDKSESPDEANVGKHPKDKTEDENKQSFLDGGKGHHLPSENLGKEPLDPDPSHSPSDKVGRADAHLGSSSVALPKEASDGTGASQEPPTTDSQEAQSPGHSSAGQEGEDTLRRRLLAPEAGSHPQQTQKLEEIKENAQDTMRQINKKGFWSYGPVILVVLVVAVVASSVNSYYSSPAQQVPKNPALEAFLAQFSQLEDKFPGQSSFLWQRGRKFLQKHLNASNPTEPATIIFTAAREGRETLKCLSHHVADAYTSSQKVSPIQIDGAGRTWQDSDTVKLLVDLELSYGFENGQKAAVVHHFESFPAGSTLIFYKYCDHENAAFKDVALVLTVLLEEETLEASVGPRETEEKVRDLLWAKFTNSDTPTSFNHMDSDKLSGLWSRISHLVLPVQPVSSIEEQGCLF
Assay [16] is described as follows: optical density change of DRC41 E. coli – strain DRC41, OD650, 24 h, E. coli filamentation project, primary screen (AID 1093).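 Note: MC1000 strain lacking acrAB efflux and sulA so SOS filamentation is blocked; test concentration not given here.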 Conditions: E. coli DRC41 growth, higher = more signal, called active from +8 up or from −8 down.
Assay [17] can be described thus: probe aLefty2 binding to arrayed compounds – biochemical, biotinylated probe, 635/667 nm fluorescence, primary screen (AID 1094).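 Note: score merges spot fluorescence near 667 nm with spot signal-to-noise ratio.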 The note with it: small-molecule microarray, higher = more signal.
Assay [18] concerns Noggin (protein binding on small-molecule microarray). In words: small molecules binding Noggin protein – biochemical, 635/667 nm fluorescence, primary screen (AID 1095).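 Note: score merges 667 nm feature fluorescence with signal to noise over triplicate slides.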 The note with it: 635 nm fluorescence, higher = more signal.
For assay [19], the target named is Neurogenic locus notch homolog protein 3 (Homo sapiens) (UniProt Q9UM47). The assay is described as follows: small molecules binding NOTCH3 protein – biochemical, 635/667 nm fluorescence, primary screen (AID 1096). The note with it: small-molecule microarray, 635 nm fluorescence, higher = more signal.
Assay [20] is described as follows: probe aEGFR binding to arrayed compounds – biochemical, biotinylated probe, 635/667 nm fluorescence, primary screen (AID 1097).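 Note: probe is a biotinylated anti-EGFR antibody binding compounds printed on slides; score combines fluorescence near 667 nm and signal to noise of each spot.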 The note with it: small-molecule microarray, higher = more signal.

Several values for one entry are separate records, joined by “and”; a condition that tells them apart may be missing. Equal entries are not always repeated. Activity calls are given as the source filed them.

Chain of Neurogenic locus notch homolog protein 2 (Homo sapiens) (Q04721 whole entry, looked up, canonical isoform): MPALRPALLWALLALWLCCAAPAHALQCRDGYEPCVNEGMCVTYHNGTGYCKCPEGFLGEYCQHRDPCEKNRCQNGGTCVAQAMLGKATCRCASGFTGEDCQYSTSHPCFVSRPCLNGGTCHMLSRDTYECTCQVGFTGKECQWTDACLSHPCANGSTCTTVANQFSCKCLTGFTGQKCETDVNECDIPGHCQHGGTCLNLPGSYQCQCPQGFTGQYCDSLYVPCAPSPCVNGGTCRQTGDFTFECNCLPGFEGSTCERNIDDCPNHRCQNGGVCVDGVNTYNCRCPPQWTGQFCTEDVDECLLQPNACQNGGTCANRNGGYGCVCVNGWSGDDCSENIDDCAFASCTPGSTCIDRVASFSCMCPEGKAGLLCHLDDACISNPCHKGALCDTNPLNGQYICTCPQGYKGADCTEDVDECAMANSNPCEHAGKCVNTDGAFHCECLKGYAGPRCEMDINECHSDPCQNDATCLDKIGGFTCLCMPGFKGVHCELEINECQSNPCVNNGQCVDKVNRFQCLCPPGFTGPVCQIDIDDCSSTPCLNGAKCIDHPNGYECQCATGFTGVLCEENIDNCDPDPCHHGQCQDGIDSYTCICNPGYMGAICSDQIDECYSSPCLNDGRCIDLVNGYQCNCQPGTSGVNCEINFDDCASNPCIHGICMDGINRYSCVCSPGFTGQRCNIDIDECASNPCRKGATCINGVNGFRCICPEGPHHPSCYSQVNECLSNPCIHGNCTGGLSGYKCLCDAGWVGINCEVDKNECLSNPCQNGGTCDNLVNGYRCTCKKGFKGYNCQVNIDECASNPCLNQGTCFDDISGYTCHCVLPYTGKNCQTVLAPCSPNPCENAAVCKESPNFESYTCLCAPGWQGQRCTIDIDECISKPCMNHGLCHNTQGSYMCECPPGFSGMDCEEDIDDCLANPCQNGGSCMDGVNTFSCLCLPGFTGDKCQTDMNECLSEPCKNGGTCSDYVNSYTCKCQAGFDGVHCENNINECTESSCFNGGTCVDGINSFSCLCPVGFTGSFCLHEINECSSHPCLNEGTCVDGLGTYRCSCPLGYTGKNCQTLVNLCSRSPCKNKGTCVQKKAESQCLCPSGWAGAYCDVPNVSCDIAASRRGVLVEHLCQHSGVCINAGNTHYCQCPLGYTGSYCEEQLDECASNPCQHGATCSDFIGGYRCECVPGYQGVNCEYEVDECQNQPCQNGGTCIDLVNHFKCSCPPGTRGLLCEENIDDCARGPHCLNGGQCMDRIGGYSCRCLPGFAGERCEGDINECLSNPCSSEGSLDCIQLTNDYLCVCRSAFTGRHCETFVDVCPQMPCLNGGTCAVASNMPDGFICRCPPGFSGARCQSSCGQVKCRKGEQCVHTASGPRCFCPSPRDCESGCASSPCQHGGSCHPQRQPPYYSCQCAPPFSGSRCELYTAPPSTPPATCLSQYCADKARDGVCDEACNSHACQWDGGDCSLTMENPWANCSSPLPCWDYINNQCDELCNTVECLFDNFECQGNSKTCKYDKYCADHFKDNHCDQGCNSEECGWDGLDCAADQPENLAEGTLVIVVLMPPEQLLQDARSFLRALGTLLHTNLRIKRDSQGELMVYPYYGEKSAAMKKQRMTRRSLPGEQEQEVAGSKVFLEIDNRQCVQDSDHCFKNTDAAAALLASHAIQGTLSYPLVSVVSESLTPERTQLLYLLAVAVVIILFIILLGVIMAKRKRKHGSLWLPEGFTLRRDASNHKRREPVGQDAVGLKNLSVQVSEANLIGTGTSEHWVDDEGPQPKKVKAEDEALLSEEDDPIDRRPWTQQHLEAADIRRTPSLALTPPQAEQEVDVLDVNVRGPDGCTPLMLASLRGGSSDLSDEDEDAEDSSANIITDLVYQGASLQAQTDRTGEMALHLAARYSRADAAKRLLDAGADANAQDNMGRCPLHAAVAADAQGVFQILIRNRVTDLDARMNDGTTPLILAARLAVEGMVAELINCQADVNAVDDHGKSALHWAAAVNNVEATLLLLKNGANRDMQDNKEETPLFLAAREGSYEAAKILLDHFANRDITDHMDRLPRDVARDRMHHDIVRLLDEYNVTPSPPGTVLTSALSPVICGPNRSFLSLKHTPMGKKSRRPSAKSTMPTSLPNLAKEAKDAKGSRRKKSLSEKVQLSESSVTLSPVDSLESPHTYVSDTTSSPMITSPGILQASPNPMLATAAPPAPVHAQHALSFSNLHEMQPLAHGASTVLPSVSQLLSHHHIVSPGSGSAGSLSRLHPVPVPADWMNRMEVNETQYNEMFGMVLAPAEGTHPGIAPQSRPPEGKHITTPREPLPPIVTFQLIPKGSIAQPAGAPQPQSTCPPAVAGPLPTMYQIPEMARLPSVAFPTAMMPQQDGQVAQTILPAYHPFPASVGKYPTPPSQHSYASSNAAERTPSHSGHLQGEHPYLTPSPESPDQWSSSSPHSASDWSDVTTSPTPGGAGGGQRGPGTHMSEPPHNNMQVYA

As for `COc1ccc(-c2ccc3c(n2)CCCN3CC(O)CN2CCCc3nc(-c4ccc(Br)cc4)ccc32)cc1` (stereo not given), the composite z-score is 0.0623 and 0.0721 in [1]; 0.744 and 0.464 in assay [2]; 0.12 in [3]; 0.505 and 0.348 in assay [4]; 0.684 and 0.709 in [5]; 1.05 and 0.841 in [6]. The composite z-score was 0.973 and 0.101 in [7]; 0.584 and 0.306 in [9]; 0.281 and 0.167 in [10]; 1.47 and -0.0348 in [11]; 1.24 and 0.778 in assay [15]; 0.351 and 0.141 in assay [17]. In addition, the composite z-score in assay [18] was 0.348 and 0.245; in assay [19] it was 0.877 and 0.491; in [20] it was 0.181 and 0.106. Further, the z-score in assay [8] is 3.12 (inactive) and 3.15 (inactive); in [12], 0.0467 (inactive) and -0.621 (inactive); in [13], -0.665 (inactive) and 0.124 (inactive); in assay [14] it was -2.52 (inactive) and -1.64 (inactive); in assay [16] it was 0.0393 (inactive) and 0.816 (inactive).

In the case of `C=CCN(CCCCC)C(=O)C1N(C(C)(C)CO)C(=O)C2C(C(=O)O)C3C=CC21O3` (stereo not given), the composite z-score in [1] is 0.215 and 0.754; in [2], -0.806 and -0.866; in assay [3] it was -0.223 and -0.193; in [4] it was -1.26 and -2.17; in assay [5], -1.64 and -2.02; in assay [6], -0.729 and 1.18. Moreover, the composite z-score was -0.369 and -0.726 in assay [7]; -2.01 and -0.558 in assay [9]; -0.261 and 0.0274 in assay [10]; -1.11 and -1.37 in assay [11]; -1.82 and -1.59 in assay [15]; -0.202 and -0.159 in assay [17]. For the same compound, the composite z-score in assay [18] was -2.03 and -1.91; in assay [19], -1.09 and -0.779; in assay [20], -0.258 and -0.301. Further, the z-score in assay [8] is 0.521 (inactive) and 1.02 (inactive); in [12], -0.447 (inactive) and -1.11 (inactive); in assay [13], -0.342 (inactive) and -0.0005 (inactive); in assay [14] it was -0.402 (inactive) and -0.177 (inactive); in assay [16], -0.373 (inactive) and -0.262 (inactive).

As to `CC(C)=NOCc1ccc(-c2cn([C@@H]3COC[C@H]3O)nn2)cc1`, the composite z-score was -0.401 in assay [1]; 0.032 in [2]; -0.0268 in [3]; 0.543 in [4]; 0.31 in [5]; -0.766 in assay [6]. Moreover, the composite z-score in [7] is 0.718; in assay [9], 0.169; in [10], 0.0722; in assay [11] it was -0.253; in assay [15], 0.226; in assay [17] it was 0.0434. Also, the composite z-score is 0.485 in assay [18], -0.328 in [19] and -0.0025 in assay [20]. Moreover, the z-score is 0.0937 (inactive) in assay [8]; 0.279 (inactive) in assay [12]; 0.132 (inactive) in assay [13]; -0.738 (inactive) in [14]; 0.484 (inactive) in [16].

On to `C=CCN(CCCCC)C(=O)C1N(c2ccc(CCO)cc2)C(=O)C2C(C(=O)O)C3C=CC21O3` (stereo not given), for which the composite z-score in [1] is -0.152 and 0.561; in assay [2], -0.875 and -0.415; in assay [3], -0.154 and -0.179; in assay [4], -0.808 and -0.367; in assay [5], -2.12 and -2.03; in assay [6], -0.638 and -0.72. Also, the composite z-score in assay [7] was -0.465 and -0.307; in assay [9], -0.623 and -0.681; in [10] it was -0.4 and -0.175; in assay [11], -0.303 and -0.476; in assay [15] it was -0.379 and 0.173; in [17], -0.0374 and 0.699. For the same compound, the composite z-score in [18] is -1.73 and -1.08; in assay [19], -0.636 and -0.651; in assay [20], -0.233 and -0.145. Moreover, the z-score in assay [8] was 1.51 (inactive) and 1.3 (inactive); in assay [12] it was 0.0099 (inactive) and -0.194 (inactive); in assay [13], -0.804 (inactive) and 0.336 (inactive); in assay [14], -0.231 (inactive) and -0.137 (inactive); in assay [16] it was 0.287 (inactive) and 1.11 (inactive).

These data come from PubChem BioAssay.
